BAZ2B inh: blocks human BAZ2B; Potency, µM (series often up to 114 µM), usual class: inhibitors; Q9UIF8; AlphaScreen BAZ2B-H3K14Ac peptide displacement; actives 4.4% (n = 360,000); further: nearly all actives have a fitted effect of over 60% in size
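Multi-concentration screen (max 110 uM) measuring displacement of acetylated histone H3 peptide from BAZ2B by AlphaScreen, using 50 nM protein, 50 nM peptide and 10 ug/mL streptavidin donor plus Ni-chelate acceptor beads.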
Sfp inh: blocks B. subtilis Sfp PPTase activity; Q9F4F7; Biochemical Sfp PPTase activity, qHTS; Potency, µM, most hits filed as inhibitors; actives 3.5% (n = 310,000); AID 1490;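 further: the enzyme is Sfp with the accession as filed and its product quenches rhodamine fluorescence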
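After 15 min at room temperature with compound, 15 nM Sfp received 5 uM rhodamine-CoA plus 12.5 uM BHQ-2-ybbR (50 mM Hepes pH 7.6, 10 mM MgCl2). Rate came from the fluorescence difference over 30 min, ex 525/em 598 nm.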
JMJD2A Tudor: inhibitors of human JMJD2A Tudor domain | AlphaScreen JMJD2A-Tudor / H3K4me3 peptide binding | AID 504339 | actives 4.4% (n = 390,000) | Potency, µM (top dose mostly 114 µM), hits mostly inhibitors; further: nearly all actives have a fitted effect of over 50% in size
TDP1 inh: blocks human tyrosyl-DNA phosphodiesterase 1 | Q9NUW8 | recombinant TDP1, AlphaScreen DNA substrate cleavage | Potency, µM (highest dose often 130 µM), actives largely listed as inhibitors | actives 0.28% (n = 350,000) | AID 485290; further: nearly all actives have a fitted effect of over 40% in size
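AlphaScreen read-out: signal falls as enzyme removes the 3' tyrosine-FITC from a 5'-biotinylated DNA oligo (15 nM, 5 min, RT). Enzyme was E. coli-made recombinant Tdp1 at 1 nM, exposed to compound for 15 min beforehand; beads 10 ug/ml, 10 min.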
HP1b binding inh: inhibitors of HP1-beta chromodomain binding to methylated histone tails | P83916 | AlphaScreen HP1-beta / biotin-H3K9me3 peptide binding | Potency, µM (series often up to 114 µM), hits mostly inhibitors | actives 0.56% (n = 390,000) | AID 540317; further: nearly all actives have a fitted effect of over 70% in size
Target sequence (P83916 whole entry, looked up): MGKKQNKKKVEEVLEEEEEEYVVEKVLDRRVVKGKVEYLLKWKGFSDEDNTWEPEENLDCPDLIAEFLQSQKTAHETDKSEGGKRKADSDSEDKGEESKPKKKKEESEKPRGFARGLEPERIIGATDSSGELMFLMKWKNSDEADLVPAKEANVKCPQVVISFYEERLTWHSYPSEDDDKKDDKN
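AlphaScreen: HP1-beta (50 nM) preformed 30 min with biotin-H3(1-18)K9me3 peptide (50 nM) in PBS pH 7.4, 0.01% Tween-20. Compound added for 30 min at RT, then streptavidin donor/nickel chelate acceptor beads (10 ug/mL) for 30 min.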
G9a block: G9a (human) methyltransferase inhibition. actives 8.8% (n = 350,000). Q96KQ7. G9a H3K9 monomethylation, AlphaScreen, 2 h. Potency, µM (doses to about 102 µM), usual class: inhibitors. AID 504332; further: nearly all actives have a fitted effect of over 75% in size
Target sequence (Q96KQ7 913-1193 limits assumed): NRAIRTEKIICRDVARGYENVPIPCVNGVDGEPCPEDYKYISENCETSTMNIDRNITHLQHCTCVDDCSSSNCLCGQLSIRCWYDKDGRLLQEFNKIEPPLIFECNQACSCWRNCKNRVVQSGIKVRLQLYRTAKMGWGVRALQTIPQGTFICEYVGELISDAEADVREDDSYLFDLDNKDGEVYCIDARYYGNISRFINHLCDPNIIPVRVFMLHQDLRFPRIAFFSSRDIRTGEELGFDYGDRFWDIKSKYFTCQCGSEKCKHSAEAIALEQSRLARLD
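Chemiluminescent proximity detection of H3K9 monomethylation, read after 10 min bead incubation in the dark. Reaction: 20 nM G9a, 500 nM biotin-H3K9 peptide, 20 uM SAM cofactor, 2 h, room temperature, following 15 min enzyme-compound preincubation.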
Each line names hits and unclear results; the compound was inactive in the other large screens; ! = repeats disagree. This is a sample that favours compounds with a hit; in the whole collection about 12% have one here. The call rests on the fitted dose curve; in most records, active means well fitted curve in the direction sought with a large enough effect; inconclusive means small, poorly fitted or top-dose-only effect, or another doubt; inactive means no such curve, though single readings can be large; an effect the other way counts as inactive or inconclusive.

CCCCOc1ccc(CNC(=O)Cc2ccc(NC(=O)N3CCCCc4ccccc43)cc2)cc1	JMJD2A Tudor 79µM (no result: Sfp inh)
COc1cccc(/C=C2\Sc3ccc(C(=O)NCc4cccnc4)cc3N(C)C2=O)c1	G9a block inconclusive
CCCCN(C(=O)c1cc2c(s1)CCC2)c1c(N)n(CCC)c(=O)[nH]c1=O	BAZ2B inh inconclusive, JMJD2A Tudor inconclusive, HP1b binding inh inconclusive, G9a block 44.7µM (no result: Sfp inh, TDP1 inh)
COc1ccc(N2CCN(C(CNC(=O)c3ccc(C)cc3)c3ccc4c(c3)OCO4)CC2)cc1 (centres undefined)	BAZ2B inh 20µM, JMJD2A Tudor 28.2µM, G9a block 8.91µM (no result: Sfp inh)
CCc1nnc(NS(=O)(=O)c2ccc(NC(=O)OC)cc2)s1	G9a block 18µM
O=C(c1cccc(Oc2ccc([N+](=O)[O-])cc2)c1)N1CCOCC1	none
CCc1ccccc1NC(=O)C(CC)Sc1nc2cc3c(cc2c(=O)n1Cc1ccco1)OCO3 (centres undefined)	none
COc1ccc(C(=O)/C=C(\C)Nc2ccc(NC(C)=O)cc2)cc1	BAZ2B inh 79µM, JMJD2A Tudor inconclusive, G9a block 35µM
O=C(NNc1c2ccccc2nc2ccccc12)c1ccc(O)cc1	BAZ2B inh 28.2µM, HP1b binding inh inconclusive, G9a block inconclusive
CCn1c(=O)c2sccc2n2c(CCC(=O)NCc3ccc(Cl)cc3)nnc12	none (no result: Sfp inh)
CC(=Nc1cccc(C)c1)c1sc2ccccc2c1O	JMJD2A Tudor inconclusive
O=C(CSc1nnc(SCc2ccccc2)s1)NNC(=S)Nc1ccccc1	G9a block 2.2µM
COc1ccc(N=C2NC(=O)/C(=C\c3ccco3)S2)cc1	BAZ2B inh 28µM, Sfp inh inconclusive, JMJD2A Tudor inconclusive, HP1b binding inh inconclusive, G9a block inconclusive
CCOC(=O)c1c(NC(=O)c2cc(C(C)C)on2)sc(C(C)=O)c1C	G9a block 7.9µM!
CCC(C)NC(=O)c1cn(CC)c2ccc(S(=O)(=O)N(C)C)cc2c1=O (centres undefined)	none
Cc1nnc(NC2CCCCC2)[nH]c1=O	none
CN(C)c1ccc(/C=N/N2CCN(c3ccccn3)CC2)cc1	G9a block 13µM
Cc1ccc(-n2ncc(C(=O)N3CCN(c4ccccc4F)CC3)c2C2CCN(C(=O)OC(C)(C)C)CC2)cc1C	none (no result: Sfp inh)
Cc1ccc(C)c(N2CCN(C(=O)c3ccc4nc(-c5ccco5)c(-c5ccco5)nc4c3)CC2)c1	BAZ2B inh inconclusive, Sfp inh 20µM
CN(Cc1ccccc1C#N)S(=O)(=O)c1cccs1	none
O=C(CCCN1C(=O)/C(=C/c2ccccc2)SC1=S)Nc1ccccc1O	none
CCOc1ccc(S(=O)(=O)N2CCOCC2)cc1NC(=O)CSCC(=O)Nc1ccc(OC)cc1	none (no result: BAZ2B inh, Sfp inh, TDP1 inh, G9a block)
N=C1C=CC=C2C1=NC1(CCCCC1)N2O	BAZ2B inh 45µM, Sfp inh 8.9µM, JMJD2A Tudor inconclusive, HP1b binding inh inconclusive, G9a block inconclusive
COC(=O)c1ccccc1S(=O)(=O)N(Cc1ccco1)Cc1cc2cc(OC)ccc2[nH]c1=O	Sfp inh 22.4µM, G9a block inconclusive
COc1ccc(NC(=S)NCCCN2CCCC2)cc1Cl	BAZ2B inh inconclusive, Sfp inh 20µM, G9a block 18µM
CCOC(=O)c1ccc(NS(=O)(=O)c2cc(-c3onc(C)c3C)ccc2C)cc1	none (no result: Sfp inh)
CC(=O)c1ccc(N2CCN(c3ccc(C(N)=O)cc3[N+](=O)[O-])CC2)cc1	none (no result: G9a block)
COc1ccc(S(=O)(=O)c2cn(CC(=O)Nc3ccccc3)c3ccc(Cl)cc3c2=O)cc1	none (no result: Sfp inh)
Cc1ccccc1N(C)S(=O)(=O)c1nnc(NC(=O)C(C)C)s1	BAZ2B inh inconclusive, JMJD2A Tudor inconclusive, G9a block inconclusive (no result: Sfp inh)
CCC(=O)N1CCc2cc(S(=O)(=O)N3CCN(c4cc(C)ccc4C)CC3)ccc21	none
CCCNC(=O)c1ccc(N2CCC3(CC2)CC(c2ccccc2)=NO3)c(NC(=O)Cc2ccc(F)cc2)c1	BAZ2B inh inconclusive, G9a block 50µM (no result: TDP1 inh)
Cc1ccc(Cn2c(O)c(N=NC(=S)Nc3ccccc3F)c3cc(S(=O)(=O)N4CCOCC4)ccc32)cc1	G9a block inconclusive
COC(=O)c1cccc(N2C(=O)c3cccnc3C2=O)c1	JMJD2A Tudor 44.7µM, G9a block inconclusive
c1ccc(-c2csc(Nc3cccnc3)n2)nc1	BAZ2B inh inconclusive, Sfp inh inconclusive, JMJD2A Tudor inconclusive, G9a block inconclusive
C[N+]1(C)CCC[C@@H](OC(=O)C(O)(c2ccccc2)c2ccccc2)C1	none (no result: BAZ2B inh, JMJD2A Tudor, HP1b binding inh)
Cc1ccc(-c2c(C#N)c(N)nc3c2CCCCC3)o1	Sfp inh 50µM, G9a block 79µM
CCOc1ccc(C(=S)N2CCOCC2)cc1OCC	G9a block 31.6µM
O=C(CCC1CCCC1)N1CCN(C(=O)COc2ccccc2)CC1	G9a block 50µM
Cc1ccc(C)c(NS(=O)(=O)c2ccc3[nH]c(=O)oc3c2)c1	BAZ2B inh 79µM, G9a block 45µM
O=C(O)CCC/C=C\C[C@@H]1[C@@H](/C=C/[C@H](O)C2Cc3ccccc3C2)[C@@H](F)C[C@@H]1O	none (no result: BAZ2B inh, Sfp inh, JMJD2A Tudor, TDP1 inh, HP1b binding inh)
CN(C(=O)c1ccc2ccccc2c1)c1ccccn1	G9a block inconclusive (no result: TDP1 inh)
Cc1ccc(S(=O)(=O)CC(=O)Nc2cc(C)on2)cc1	none (no result: TDP1 inh)
Cc1nn(Cc2ccc(F)cc2)c2sc(C(=O)Nc3ccc(N4CCOCC4)cc3N3CCOCC3)cc12	BAZ2B inh 40µM, JMJD2A Tudor inconclusive, HP1b binding inh inconclusive, G9a block 11µM
O=C(Nc1ccc(-c2nc3ccccc3o2)c(O)c1)c1cc(-n2cnnc2)ccc1Cl	none
CCN(CC)c1ccc(/C=N/n2c(=S)[nH]nc(C)c2=O)cc1	Sfp inh 79µM
COc1cccc(/C=C/C(=C2\C(=O)N(c3ccccc3)N=C2C)c2ccc(Br)cc2)c1OC	JMJD2A Tudor inconclusive, HP1b binding inh 40µM (no result: BAZ2B inh, Sfp inh, TDP1 inh, G9a block)
COc1cc(C(=O)NC(=S)Nc2ccc(Cl)cn2)cc(OC)c1OC	JMJD2A Tudor 15.8µM
COc1ccc(C(=O)Nc2ccc(S(=O)(=O)NCc3ccco3)cc2)cc1OC	JMJD2A Tudor inconclusive, G9a block 40µM
COc1cccc(CNCc2ccc(SC)cc2)c1OC	BAZ2B inh inconclusive, JMJD2A Tudor 13µM, HP1b binding inh inconclusive, G9a block 22µM
CN1CCc2c(c3ccccc3n2C)C1	none
